# Experimental data as given in PubChem BioAssay AID1259343 (VanderVen Lab, College of Veterinary Medicine, Cornell …, 2017).
# The whole screen tested about 6,200 compounds, of which about 2,900 (47%) were called active. Rule as the data show it: active = inhibition above about 50%; inactive = the rest. So high a share suggests a set chosen from earlier hits. This is one part of the list.
# Assay: Mycobacterium tuberculosis growth inhibition, primary screen (AID 1259343)
# Details: inhibition: at 10 µM, active compounds read high; outcome: 10 uM
row,Compound,inhibition
1,O=C(CSCCO)Nc1ccc(Cl)c(Br)c1,93.2% (active)
2,O=C(O)c1ccc(Oc2cc(Cl)ccc2Cl)cc1,45.5% (inactive)
3,OC(C#Cc1ccccc1)c1ncc(-c2ccccc2)[nH]1 (stereo not given),20.7% (inactive)
4,O=C(NCCc1ccc(F)cc1)c1ccc(-c2ccc3c(c2)OCO3)s1,66.8% (active)
5,CC(=NNC(=O)c1cc(-c2cccc3ccccc23)n[nH]1)c1ccccc1O,41.3% (inactive)
6,COc1ccc(C(=O)NCC2CCCCC2)cc1F,70.9% (active)
7,O=C1Nc2ncccc2Oc2cc(F)cc(O)c21,81.3% (active)
8,CN=c1scc(-c2ccccc2)n1N=Cc1cccc(C(F)(F)F)c1,1.23% (inactive)
9,Cc1cc2c(=O)n(Cc3ccco3)c(SCC(=O)c3cccs3)nc2s1,85.2% (active)
10,CN(Cc1nc2c(s1)CCCC2)C(=O)c1cc(COc2ccc(-n3cncn3)cc2)on1,85.4% (active)
11,CCc1ccc(NC(=O)COC(=O)c2cc(C(C)=O)n3ccccc23)cc1,65% (active)
12,CC(C)(C)c1noc(COc2ccc(O)cc2)n1,39.8% (inactive)
13,O=C(Cc1cc(-c2cc3ccccc3o2)on1)NCCC1=CCCCC1,32.4% (inactive)
14,CCN(CCNC(=O)NCC1CCCC1)C(=O)OC(C)(C)C,47.4% (inactive)
15,COc1ccc(Cl)cc1CN(C)C(=O)Nc1ccc(F)cc1F,-16.8% (inactive)
16,O=c1c(Br)cccc(Br)c1O,99.7% (active)
17,CN(C)C(=O)CSc1nnc(-c2ccc(Cl)cc2)n1C,0.36% (inactive)
18,COC(=O)C(=O)N1CCC(c2nc(-c3ccc(Cl)cc3)no2)CC1,20.8% (inactive)
19,Cc1cc(C)cc(Oc2cc(-n3nc(C)cc3C)ncn2)c1,65.7% (active)
20,O=[N+]([O-])c1ccc(Cl)c(S(=O)(=O)Oc2cccc3ccccc23)c1,20.7% (inactive)
21,Nc1c2ccccc2nc2ccccc12 (tested in a mixture with another compound),90.3% (active)
22,Fc1ccc(-n2cc(-c3ccnc(NCc4ccco4)n3)cn2)cc1,18.7% (inactive)
23,CCCCCCC(C)=NNc1ccc([N+](=O)[O-])cc1,98.5% (active)
24,Cc1cc(NC(=O)c2ccco2)n(-c2nc(C)c(C)c(=O)[nH]2)n1,100% (active)
25,CN(CCC1CCCCO1)c1nncc(-c2ccccc2)n1 (stereo not given),52.4% (active)
26,COC(=O)C1CCN(C(=O)COc2ccc3ccccc3c2Br)CC1,-1.48% (inactive)
27,O=C(NCCOc1cccc(C(F)(F)F)c1)c1ccc(Cl)c([N+](=O)[O-])c1,54.2% (active)

row,Compound,inhibition
1,O=[N+]([O-])c1cnc2ccc3ccccc3c2c1,96.6% (active)
2,Cc1cc(=O)[nH]c(=S)[nH]1,0.31% (inactive)
3,O=c1c2cnc(N3CCOCC3)nc2ccn1-c1ccc(Cl)c(Cl)c1,12.3% (inactive)
4,COc1cc(C)c(CN(C)C(=O)CCl)cc1OC,-15.9% (inactive)
5,Cc1ccc2oc(=O)n(CCCOc3ccccc3C)c2c1,95.8% (active)
6,CCCCc1ccc(N=Cc2c(C)c(C#N)c(=O)n(CCCC)c2O)cc1,4.37% (inactive)
7,Cc1sc(NC2CCCC2)nc1-c1ccc(F)c(F)c1,34.8% (inactive)
8,O=C(c1cc(F)ccc1F)C1CCCN(Cc2cccc3cnccc23)C1 (stereo not given),inactive
9,Cc1nc(-c2c[nH]c(C(=O)NC3CCC4CCCC4C3)c2)cs1 (stereo not given),87.9% (active)
10,FC(F)(F)c1ccc(C2C=C(c3cccs3)Nc3nnnn32)cc1 (stereo not given),87.3% (active)
11,COc1ccc2c(C)nc(N=C(N)N)nc2c1,38.5% (inactive)
12,N#CC(C#N)=Cc1ccc(-c2ccc(SC(F)F)cc2)o1,-10.2% (inactive)
13,O=C(C=Cc1ccc(OC(F)F)cc1)c1ccc(O)cc1,81.8% (active)
14,CCc1nc(C)c(C(=O)Nc2ccc(CCC(F)(F)F)cc2)s1,66.2% (active)
15,COc1ccc(C=C2CC3C4CC=C5CC(O)CCC5(C)C4CCC3(C)C2O)cc1 (stereo not given),-0.03% (inactive)
16,COc1cc(OC)cc(-c2cc3c(Nc4ccccn4)nccc3n2C)c1,57% (active)
17,O=S(=O)(NCCc1cccc(Cl)c1)N1CCCCCC1,21.7% (inactive)
18,Cc1cc(Br)ccc1NCC(=O)N1CCCCC1,95.6% (active)
19,CCn1nnc2c(N3CCC(Cc4ccccc4)CC3)ncnc21,75.6% (active)
20,O=C(Nc1nnc(C(F)(F)F)s1)C1(c2cccc(Cl)c2)CC1,86.3% (active)
21,COc1cc(NC(=O)CSc2ncnc3c2cnn3C)cc(OC)c1,35.5% (inactive)
22,Cc1cnc(CNC(=O)C2CC2c2ccc(F)c(F)c2)o1 (stereo not given),-29.9% (inactive)
23,O=C(O)c1ccc(OS(=O)(=O)c2ccc(Cl)c(Cl)c2)cc1,35.4% (inactive)
24,CCc1c(C)nc(-n2nc(C)cc2NC(=O)c2cccs2)[nH]c1=O,101% (active)
25,Cc1n[nH]c(C)c1CCCCCOc1cccc(Cl)c1,99.2% (active)
26,O=C(Cc1cc(-c2ccc3c(c2)OCO3)on1)NCCC1=CCCCC1,41% (inactive)
27,O=C1N=C(c2ccccc2)OC1=CC=Cc1ccccc1,-12.3% (inactive)

row,Compound,inhibition
1,Cc1cccc(C)c1Cn1c(C)c(C(=O)NCc2ccc(Cl)c(Cl)c2)sc1=O,16.1% (inactive)
2,Cn1nccc1CNC(=O)c1ccc(COc2cc(Cl)ccc2Cl)o1,35% (inactive)
3,N#Cc1ncn(Cc2nc3scc(-c4ccc(Br)cc4)c3c(=O)[nH]2)n1,50.4% (active)
4,O=S(=O)(Nc1cccc(Br)c1)c1ccc(Cl)s1,84.1% (active)
5,CC(=O)Nc1ccc(OCc2nnsc2Cl)cc1,85.4% (active)
6,O=S(=O)(Nc1nc2ccccc2nc1Nc1ccc2c(c1)OCO2)c1cccc2nsnc12,-10.2% (inactive)
7,c1ccc(-c2nnc(SCc3nnc(-c4ccco4)o3)o2)cc1,69.9% (active)
8,O=C(Nc1nnc(SCc2ccc(F)cc2)s1)c1ccccc1Br,27.4% (inactive)
9,COc1cc(/C=C/C(=O)Nc2cc(C)nn2-c2nc3c(c(=O)[nH]2)CCC3)cc(OC)c1OC,2.27% (inactive)
10,Oc1ccc2[nH]c(-c3ccccc3)nc2c1CN1CCCCC1,13.3% (inactive)
11,CN(Cc1cccnc1)c1ccc2c(-c3ccccc3F)noc2n1,90.6% (active)
12,O=C(c1ccc(F)c(F)c1F)N1CCC(Cc2ccc(-n3cccc3)cc2)CC1,56.5% (active)
13,O=S(=O)(Nc1ccc(Br)cc1)c1ccc(F)cc1,36.6% (inactive)
14,CCN(C(=S)NC(=O)C1CC1)C1CCCCC1,20.5% (inactive)
15,Cc1cc2ncn(CCCOc3ccccc3)c2cc1C,36.7% (inactive)
16,O=C(Nc1nc(-c2ccccn2)cs1)c1cccc(N2CCCC2=O)c1,100% (active)
17,Cc1ccc(Cl)cc1Nc1ncccc1C(=O)N[C@H]1C[C@H]2CC[C@@H]1C2,9.89% (inactive)
18,Cc1ccc(C(C)C)cc1OCCCn1cnc2ccccc21,78.4% (active)
19,Nc1ncc(Br)cc1S(=O)(=O)N1CCCCC1,77.9% (active)
20,Clc1ccc(CSc2nnc3nc[nH]n23)c(Cl)c1,90.4% (active)
21,CCOc1ccc(C(=O)Nc2cc(C)nn2-c2nc(C)c(C)c(=O)[nH]2)cc1OCC,98.7% (active)
22,c1ccc2oc(CN3CCC(c4nc5ccccc5s4)CC3)nc2c1,-16% (inactive)
23,CCCc1nc(N2C[C@@H]3[C@H](C2)[C@H]2CC[C@@H]3O2)no1,-30.4% (inactive)
24,CCn1c(=S)[nH]c2sc3c(c2c1=O)CCCC3,38.1% (inactive)
25,Cc1ccc(Sc2ccc(NC(=O)C3=COCCO3)cc2)cc1C,33.3% (inactive)
26,C(=Nn1c(-c2ccc3c(c2)OCCO3)csc1=NCCc1ccccc1)c1ccccn1,30.9% (inactive)
27,CC1(C)CC(C=Cc2cccs2)=Nc2ccccc2S1,-37.6% (inactive)

row,Compound,inhibition
1,C=CCC1SC(=NN=Cc2cccs2)NC1=O (stereo not given),22.9% (inactive)
2,O=C(NCCCCCC(=O)N1CCC(c2ccccc2)CC1)OCc1ccccc1,70.8% (active)
3,COCCN=c1scc(-c2ccc(Br)cc2)n1N=Cc1ccc(F)cc1,40.8% (inactive)
4,C=CCN=c1scc(-c2ccc(C)cc2)n1N=C(C)c1cccnc1,84.7% (active)
5,C=CCNC(=O)C=Cc1cccs1,92.6% (active)
6,NC(=S)COc1ccccc1,65.4% (active)
7,CC(SC(=S)N1CCCC1)c1nc(C2CC2)no1 (stereo not given),-46.6% (inactive)
8,COc1cccc(C(=O)Nc2cc(C3CC3)nn2-c2nc(C)cc(=O)[nH]2)c1OC,99.8% (active)
9,C(=NNc1nc2ccccc2[nH]1)C(=NNc1nc2ccccc2[nH]1)c1ccccc1,79.8% (active)
10,O=c1cc2c(nn1Cc1ccc(Br)cc1F)CCCC2,-5.6% (inactive)
11,c1csc(-c2nc(CSc3ncnc4sccc34)co2)c1,24.4% (inactive)
12,N#CC(=Cc1cccc2ccccc12)c1nc(C2CC2)cs1,96.1% (active)
13,CC(C)c1nc(CNC(=O)c2cc(COc3c(F)cccc3F)on2)cs1,23.3% (inactive)
14,CCOc1ccc(N2C(=O)C3N=NN(Cc4cccc(C)c4)C3C2=O)cc1 (stereo not given),78.4% (active)
15,FC(F)(F)c1cccc(OCCCCn2cnc3ccccc32)c1,76.6% (active)
16,CNc1nc(C)c(C(=O)c2ccc(C)cc2)s1,86.1% (active)
17,Cc1ccc(Cl)cc1N1CCN(Cc2nc(C3CC3)no2)CC1,-5.02% (inactive)
18,CSc1nc(N)nc(SCc2ccc(F)cc2)c1C#N,53.4% (active)
19,NC(N)=NN=CC(Cl)=Cc1ccccc1,85.8% (active)
20,COc1cc(Oc2ccccc2)ccc1N,23.5% (inactive)
21,CNC(=O)c1sc(N2CCN(c3ccccc3F)CC2)nc1C,33.2% (inactive)
22,CC1=NOC(Cc2ccccc2)C(=O)N1Cc1ccc(C)cc1 (stereo not given),30.2% (inactive)
23,Brc1ccc(NCc2ccsc2)cc1,47.5% (inactive)
24,CCn1cc(CNC(=O)CCc2nnc(CCC3CCCCC3)o2)cn1,76.4% (active)
